Consider 29 compounds from PubChem BioAssay AID932 (The Scripps Research Institute Molecular Screening Center, 2007).

Each structure is given as a SMILES string. Among all 200,000 compounds or so, about 5,100 (2.5%) were called active. This excerpt belongs to a sample that is enriched for actives. Values without a mark were called inactive.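 Rule for the calls: active = activation above the screen-wide mean activation plus 3 SD (cut at about 130% in these data); inactive = the rest.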

The assay can be described thus: potentiators of IFN-gamma driven STAT1 reporter – cell-based, HTS, luciferase reporter, primary screen (AID 932).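 Note: raw ratio to IFN-gamma control signal so 100% means no change and 0% no light.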 To be noted: NIH 3T3 STAT1-luciferase reporter, luminescence, at 5.5 µM, hits give high values, 100% = IFN-gamma alone, no compound. Background: A reporter such as luciferase makes a cellular process visible.
On to `COC(=O)CSc1ccc2nnc(CCNS(=O)(=O)c3ccc(C)cc3)n2n1`, for which the activation (% of control) was 96.4%.

For the compound `Cc1nc2ccc(NC(=O)C(F)(F)F)cc2o1`, the activation (% of control) was 95.8%. As for `COc1cc(OC)cc(C(=O)N[C@H](C(=O)Nc2nc3ccccc3[nH]2)C(C)C)c1`, the activation (% of control) was 96.1%. For `O=C1NC(c2cccc(Cl)c2)Nc2ccccc21` (centres undefined), the activation (% of control) is 107%.

For `CCc1ccc(CN(C)C(=O)CCc2nnc(-c3ccc(-c4ccccc4)cc3)o2)nc1`, the activation (% of control) is 93.4%.

For the compound `O=C(COC(=O)c1ccc2c(c1)OCCO2)NCc1ccccc1`, the activation (% of control) was 101%.

On to `COc1ccccc1Nc1ncnc2c1oc1ccccc12`, for which the activation (% of control) is 137% (active). With `c1ccc(-c2noc(-c3cccs3)n2)nc1` the figure was 104%. `CCCNC(=S)N1CCCC(c2nc3ccccc3[nH]2)C1` (centres undefined): the activation (% of control) is 94.6%. On to `O=C(Nc1ccc(Cl)cn1)c1ccc2c(c1)OCCO2`, for which the activation (% of control) is 74.1%. Take `COc1ccc(N2CCN(C(=O)/C(C#N)=C/c3ccccc3)CC2)cc1`: the activation (% of control) was 105%.

For the compound `COc1ccc(NC(=O)c2ccc(OC)cc2)cc1`, the activation (% of control) is 140% (active).

Turning to `NS(=O)(=O)c1ccc(NC(=S)NNC(=O)c2cccs2)cc1`, the activation (% of control) is 104%. For `Cn1c(SCC(=O)NC2CCCCC2)nnc1-c1ccc(N)cc1`, the activation (% of control) is 101%. Regarding `COC(=O)c1ccc(NCC(=O)N2CCCCCC2)cc1`, the activation (% of control) was 114%. With `Cc1nnc(CN(C)Cc2cn[nH]c2-c2ccc(-c3ccccc3)cc2)o1` the figure was 114%.

With `COCCn1c(C)cc(C2=NNC(=Nc3ccc(F)cc3)SC2)c1C`, the activation (% of control) was 133% (active).

With `COCCCNC(=S)N1CCCC(c2nc3cc(C)c(C)cc3[nH]2)C1` (centres undefined), the activation (% of control) is 140% (active). For the compound `[O-][n+]1onc2c1CCc1[nH]c(-c3ccccc3)nc1-2`, the activation (% of control) is 101%. With `OC1CCCN(c2ncnc3c2nnn3Cc2c(F)cccc2Cl)C1` (centres undefined), the activation (% of control) was 102%. On to `COc1ccc(OC)c(Nc2nc(-c3ccc(O)c(O)c3)cs2)c1`, for which the activation (% of control) was 102%. For `COc1cccc(-c2nc3cc(C)ccc3o2)c1`, the activation (% of control) was 106%. As for `COc1ccc(OC)c(N=Cc2c(O)[nH]c3ccccc23)c1`, the activation (% of control) was 115%.

On to `COc1ccc(NC(=O)Nc2ccc3nsnc3c2)cc1`, for which the activation (% of control) is 146% (active).

For the compound `CCOC(=O)c1cc(-c2ccc(F)cc2)n(CC(=O)NCc2ccccn2)c1C`, the activation (% of control) was 96.2%. Then `Cc1cccc(CSc2ccc(-c3cccs3)nn2)c1`, with 130% (active); and `O=C(O)Cc1sc(-c2ccc(C(=O)O)cc2)nc1-c1ccccc1`, with 93.7%; and `COc1ccccc1CNC(=O)C1Cc2ccccc2C(=O)O1` (centres undefined), with 102%.

For `CO/N=C(\N)c1ccc([N+](=O)[O-])cc1`, the activation (% of control) is 97.7%.
